Test results taken from PubChem BioAssay AID1159580 (chemical genetic matrix, 2015).
“And” between values parts separate entries of the source, which are not always exact repeats. Equal values may be shown once. Hit rate of the full screen: of about 5,500 compounds, about 2,000 (36%) were called active. Another 18% or so got no clear call; they are omitted. Cut-off read from the data, not from the text of the source: active = normalized growth mostly below about 0.91 (no sharp cut-off); inconclusive = no clear call, values can overlap the other calls; inactive = mostly above about 0.92. The list shows a part of the results.

Assay: chemical genetic growth profiling, strain panel (AID 1159580);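 note: tested at 20 µM; growth read once vehicle control cultures reached saturation at 30 °C; 1 = growth at the plate median or of vehicle wells; lower values mean less growth of the strain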
Conditions: growth OD

Measured: normalized growth

CN1CCN(CC(=O)N2c3ccccc3C(=O)Nc3cccnc32)CC1
inactive: S. cerevisiae deletion strains, locus YJR075W, strain HOC1, stronger effect = lower value 1.01 and 0.992 | S. cerevisiae deletion strains, locus YKL009W, strain mrt4, stronger effect = lower value 0.998 | S. cerevisiae deletion strains, locus YKL068W, stronger effect = lower value 1 | S. cerevisiae deletion strains, locus YKL085W, strain MDH1 (second series), stronger effect = lower value 1.02 | S. cerevisiae deletion strains, locus YKL085W, strain MDH1, stronger effect = lower value 1.02 | S. cerevisiae deletion strains, locus YKL160W, strain elf1, stronger effect = lower value 1.01 | S. cerevisiae deletion strains, locus YKL190W, strain CNB1, stronger effect = lower value 1.01 | S. cerevisiae deletion strains, locus YKR001C, strain vps1, stronger effect = lower value 1.01 | S. cerevisiae deletion strains, locus YKR026C, strain gcn3, stronger effect = lower value 1.01 | S. cerevisiae deletion strains, locus YKR091W, strain srl3, stronger effect = lower value 1 | S. cerevisiae deletion strains, locus YLL001W, strain dnm1, stronger effect = lower value 1.01 | S. cerevisiae deletion strains, locus YLL026W, stronger effect = lower value 1.02 | S. cerevisiae deletion strains, locus YLL041C, strain sdh2, stronger effect = lower value 1.01 | S. cerevisiae deletion strains, locus YLR027C, strain aat2, stronger effect = lower value 1 | S. cerevisiae deletion strains, locus YLR039C, strain RIC1, stronger effect = lower value 1.04 | S. cerevisiae deletion strains, locus YLR058C, strain SHM2, stronger effect = lower value 1.02 | S. cerevisiae deletion strains, locus YLR102C, strain apc9, stronger effect = lower value 1.02 | S. cerevisiae deletion strains, locus YLR113W, strain HOG1, stronger effect = lower value 0.989 | S. cerevisiae deletion strains, locus YLR221C, strain rsa3, stronger effect = lower value 1.01 | S. cerevisiae deletion strains, locus YLR258W, strain gsy2, stronger effect = lower value 1.02 | S. cerevisiae deletion strains, locus YLR262C, strain YPT6 (second series), stronger effect = lower value 0.992 | S. cerevisiae deletion strains, locus YLR262C, strain YPT6, stronger effect = lower value 1.04 | S. cerevisiae deletion strains, locus YLR268W, strain sec22, stronger effect = lower value 1.03 | S. cerevisiae deletion strains, locus YLR320W, strain mms22, stronger effect = lower value 1.02 | S. cerevisiae deletion strains, locus YLR330W, strain CHS5, stronger effect = lower value 1.01 | S. cerevisiae deletion strains, locus YLR342W, strain FKS1 (second series), stronger effect = lower value 1.05 | S. cerevisiae deletion strains, locus YLR342W, strain FKS1, stronger effect = lower value 1.01 | S. cerevisiae deletion strains, locus YLR357W, strain rsc2, stronger effect = lower value 1.05 | S. cerevisiae deletion strains, locus YLR370C, strain arc18, stronger effect = lower value 1.03 | S. cerevisiae deletion strains, locus YLR371W, strain rom2, stronger effect = lower value 1.03 | S. cerevisiae deletion strains, locus YLR384C, strain iki3, stronger effect = lower value 1.02 | S. cerevisiae deletion strains, locus YLR418C, strain cdc73, stronger effect = lower value 1.05 | S. cerevisiae deletion strains, locus YML016C, strain PPZ1, stronger effect = lower value 1.01 | S. cerevisiae deletion strains, locus YML032C, strain rad52, stronger effect = lower value 1.01 | S. cerevisiae deletion strains, locus YML120C, strain ndi1, stronger effect = lower value 1 | S. cerevisiae deletion strains, locus YML124C, strain tub3, stronger effect = lower value 1.02 | S. cerevisiae deletion strains, locus YMR058W, strain fet3, stronger effect = lower value 1.04 | S. cerevisiae deletion strains, locus YMR078C, strain ctf18, stronger effect = lower value 1.01 | S. cerevisiae deletion strains, locus YMR125W, strain sto1, stronger effect = lower value 1.01 | S. cerevisiae deletion strains, locus YMR129W, stronger effect = lower value 1.02 | S. cerevisiae deletion strains, locus YMR205C, strain PFK2, stronger effect = lower value 1.04 | S. cerevisiae deletion strains, locus YMR223W, strain ubp8, stronger effect = lower value 1.01 | S. cerevisiae deletion strains, locus YMR231W, strain pep5, stronger effect = lower value 1.02 | S. cerevisiae deletion strains, locus YMR263W, strain SAP30, stronger effect = lower value 1.01 | S. cerevisiae deletion strains, locus YMR307W, strain GAS1, stronger effect = lower value 1.07 | S. cerevisiae deletion strains, locus YNL067W, strain RPL9B, stronger effect = lower value 1.01 | S. cerevisiae deletion strains, locus YNL071W, strain lat1, stronger effect = lower value 1.03 | S. cerevisiae deletion strains, locus YNL128W, strain TEP1, stronger effect = lower value 1.03 | S. cerevisiae deletion strains, locus YNL153C, strain GIM3, stronger effect = lower value 1.01 | S. cerevisiae deletion strains, locus YNL175C, strain NOP13, stronger effect = lower value 0.985 | S. cerevisiae deletion strains, locus YNL183C, strain NPR1, stronger effect = lower value 0.938 | S. cerevisiae deletion strains, locus YNL197C, strain WHI3, stronger effect = lower value 0.982 | S. cerevisiae deletion strains, locus YNL209W, strain ssb2, stronger effect = lower value 1.02 | S. cerevisiae deletion strains, locus YNL224C, strain SQS1, stronger effect = lower value 1.01 | S. cerevisiae deletion strains, locus YNL233W, strain BNI4, stronger effect = lower value 1.01 | S. cerevisiae deletion strains, locus YNL248C, strain rpa49, stronger effect = lower value 1.03 | S. cerevisiae deletion strains, locus YNL250W, strain rad50, stronger effect = lower value 1.01 | S. cerevisiae deletion strains, locus YNL271C, strain bni1, stronger effect = lower value 1.01 | S. cerevisiae deletion strains, locus YNL298W, strain CLA4, stronger effect = lower value 1.02 | S. cerevisiae deletion strains, locus YNL307C, strain MCK1, stronger effect = lower value 1.03 | S. cerevisiae deletion strains, locus YNL322C, strain KRE1 (second series), stronger effect = lower value 1.02 | S. cerevisiae deletion strains, locus YNL322C, strain KRE1, stronger effect = lower value 1.01 | S. cerevisiae deletion strains, locus YNR049C, strain mso1, stronger effect = lower value 1 | S. cerevisiae deletion strains, locus YNR052C, strain pop2, stronger effect = lower value 1.03 | S. cerevisiae deletion strains, locus YOL006C, strain TOP1, stronger effect = lower value 1.05 | S. cerevisiae deletion strains, locus YOL012C, strain htz1 0.832 | S. cerevisiae deletion strains, locus YOL147C, strain pex11, stronger effect = lower value 1.04 | S. cerevisiae deletion strains, locus YOR001W, strain rrp6, stronger effect = lower value 1.02 | S. cerevisiae deletion strains, locus YOR061W, strain CKA2, stronger effect = lower value 1.01 | S. cerevisiae deletion strains, locus YOR069W, strain VPS5, stronger effect = lower value 1.01 | S. cerevisiae deletion strains, locus YOR070C, strain gyp1, stronger effect = lower value 1.02 | S. cerevisiae deletion strains, locus YOR080W, strain dia2, stronger effect = lower value 1.01 | S. cerevisiae deletion strains, locus YOR083W, strain WHI5 (second series), stronger effect = lower value 0.986 | S. cerevisiae deletion strains, locus YOR083W, strain WHI5, stronger effect = lower value 0.967 | S. cerevisiae deletion strains, locus YOR106W, strain vam3, stronger effect = lower value 1.02 | S. cerevisiae deletion strains, locus YOR136W, strain idh2, stronger effect = lower value 1.01 | S. cerevisiae deletion strains, locus YOR144C, strain elg1, stronger effect = lower value 1.02 | S. cerevisiae deletion strains, locus YOR184W, strain ser1, stronger effect = lower value 1.01 | S. cerevisiae deletion strains, locus YOR231W, strain MKK1, stronger effect = lower value 0.983 | S. cerevisiae deletion strains, locus YOR265W, strain rbl2, stronger effect = lower value 1.01 | S. cerevisiae deletion strains, locus YOR270C, strain vph1, stronger effect = lower value 1.06 | S. cerevisiae deletion strains, locus YOR290C, strain snf2, stronger effect = lower value 1.02 | S. cerevisiae deletion strains, locus YOR316C, strain cot1, stronger effect = lower value 1.02 | S. cerevisiae deletion strains, locus YPL051W, strain arl3, stronger effect = lower value 1.01 | S. cerevisiae deletion strains, locus YPL055C, strain LGE1, stronger effect = lower value 1.01 | S. cerevisiae deletion strains, locus YPL078C, strain atp4, stronger effect = lower value 1.02 | S. cerevisiae deletion strains, locus YPL106C, strain sse1, stronger effect = lower value 1.03 | S. cerevisiae deletion strains, locus YPL240C, strain hsp82, stronger effect = lower value 1 | S. cerevisiae deletion strains, locus YPL241C, strain CIN2, stronger effect = lower value 1.01 and 0.991 | S. cerevisiae deletion strains, locus YPL256C, strain CLN2, stronger effect = lower value 0.978 | S. cerevisiae deletion strains, locus YPR119W, strain clb2, stronger effect = lower value 1.01 | S. cerevisiae deletion strains, locus YPR141C, strain kar3, stronger effect = lower value 1.02 | S. cerevisiae deletion strains, locus YPR163C, strain tif3, stronger effect = lower value 1.03 | S. cerevisiae deletion strains, locus YPR167C, strain met16, stronger effect = lower value 1.02 | S. cerevisiae deletion strains, strain wtn01, stronger effect = lower value 1.01 | S. cerevisiae strains, strain wild type, stronger effect = lower value 1.01
